Hit rate of the full screen: of about 400,000 compounds, about 2,100 (0.53%) were called active. Inconclusive results (about 14%) are left out. The rule behind the calls is not given here. For the sample, actives were picked, then their nearest neighbours and some compounds at random.
molecular target: Ataxin-2 (Homo sapiens) (UniProt Q99700); assay: qHTS for Inhibitors of ATXN expression.; type: functional
Sequence (Q99700 whole entry): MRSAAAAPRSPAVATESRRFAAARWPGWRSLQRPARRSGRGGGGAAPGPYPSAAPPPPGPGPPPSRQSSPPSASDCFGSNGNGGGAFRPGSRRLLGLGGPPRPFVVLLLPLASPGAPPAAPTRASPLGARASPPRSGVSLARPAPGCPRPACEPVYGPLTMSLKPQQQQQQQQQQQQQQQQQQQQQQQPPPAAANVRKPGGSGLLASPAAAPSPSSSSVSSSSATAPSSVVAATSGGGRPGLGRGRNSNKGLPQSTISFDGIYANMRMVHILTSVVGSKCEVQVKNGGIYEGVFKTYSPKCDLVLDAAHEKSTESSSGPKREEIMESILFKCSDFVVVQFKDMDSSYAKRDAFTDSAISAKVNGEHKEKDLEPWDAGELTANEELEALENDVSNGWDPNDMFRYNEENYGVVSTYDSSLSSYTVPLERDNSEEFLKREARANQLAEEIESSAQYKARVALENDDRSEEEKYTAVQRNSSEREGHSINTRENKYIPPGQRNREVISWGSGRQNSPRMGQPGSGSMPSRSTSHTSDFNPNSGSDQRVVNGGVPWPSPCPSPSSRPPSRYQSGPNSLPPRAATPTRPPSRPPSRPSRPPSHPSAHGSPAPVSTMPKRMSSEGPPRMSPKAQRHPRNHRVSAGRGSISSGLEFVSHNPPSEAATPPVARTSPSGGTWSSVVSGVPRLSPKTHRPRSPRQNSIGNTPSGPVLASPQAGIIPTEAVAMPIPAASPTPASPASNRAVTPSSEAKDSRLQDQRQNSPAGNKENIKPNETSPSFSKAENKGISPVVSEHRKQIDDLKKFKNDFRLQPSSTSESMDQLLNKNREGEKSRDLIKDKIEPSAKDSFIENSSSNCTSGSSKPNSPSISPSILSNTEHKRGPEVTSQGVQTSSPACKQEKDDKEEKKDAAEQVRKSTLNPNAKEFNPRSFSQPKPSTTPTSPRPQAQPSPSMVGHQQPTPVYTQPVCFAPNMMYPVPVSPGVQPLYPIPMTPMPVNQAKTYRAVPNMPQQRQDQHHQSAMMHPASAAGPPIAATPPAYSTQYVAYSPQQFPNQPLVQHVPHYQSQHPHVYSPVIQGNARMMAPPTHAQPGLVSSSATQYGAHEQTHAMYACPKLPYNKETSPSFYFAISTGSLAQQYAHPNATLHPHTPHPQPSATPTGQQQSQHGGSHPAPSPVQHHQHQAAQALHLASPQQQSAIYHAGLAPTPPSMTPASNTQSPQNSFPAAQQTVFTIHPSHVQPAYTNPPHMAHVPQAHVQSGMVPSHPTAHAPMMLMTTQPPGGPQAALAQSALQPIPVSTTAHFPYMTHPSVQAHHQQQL

SMILES | Potency
COc1ccc(C2OC3=Nc4cc(C)c(C)cc4NC3=C2O)cc1 (centres undefined) | inactive
COc1cc(/C=C(\C#N)c2nc3cc(C)ccc3[nH]2)ccc1OCc1ccc(C)cc1 | inactive
C/C(=N\N1C(=O)c2ccccc2NC1c1ccco1)c1ccccc1O (centres undefined) | 2 µM (active)
COc1cccc(/C=N/NC(=O)c2c(C)nc3ccc(Cl)cn23)c1OC | inactive
Cc1ccc(S(=O)(=O)NNc2c3ccccc3nc3ccc(Cl)cc23)cc1 | inactive
COC(=O)c1ccc2nc(C3CCCCC3)c(CC(C)(C)C)n2c1 | 39.8 µM (active)
Cn1c2nc(=O)n(-c3ccccc3)c(=O)c-2nc2c1CCCC2 | inactive
Cc1noc(C)c1-c1nnc(-c2ccc(OC(F)(F)F)cc2)o1 | inactive
COc1ccc(C)cc1NCc1ccc([N+](=O)[O-])cc1 | inactive
CS(=O)(=O)Nc1nc2n(n1)C(c1ccccc1)C=C(c1ccc(Br)cc1)N2 (centres undefined) | inactive
CCN1C(=O)c2cccc3c(S(=O)(=O)NCc4cccnc4)ccc1c23 | inactive
COCCN(CCOC)Cc1c(O)ccc2c1O/C(=C\c1ccco1)C2=O | inactive
COc1ccc(C2CC(c3cccs3)=NN2c2ccc(F)cc2)cc1OC (centres undefined) | inactive
COC(=O)c1c(NC(=O)c2ccc(S(=O)(=O)N3CC(C)OC(C)C3)cc2)sc2c1CCN(C)C2 (centres undefined) | inactive
CC1=C(C(=O)Nc2ccccn2)C(c2cn(C)nc2C)C2=C(O)CCCC2=N1 (centres undefined) | inactive
Cc1ccc(/C=N/Nc2nc3ccccc3s2)o1 | inactive
COCCNC(=O)c1nn2c(C(F)(F)F)cc(-c3ccccc3)nc2c1Cl | inactive
Cc1cc(NC(=O)Cn2cc([N+](=O)[O-])cn2)n(Cc2ccc(F)cc2)n1 | inactive
C(=C/c1[nH]ccc2c3ccccc3nc1-2)/c1ccc2c(c1)OCO2 | inactive
CN(C)c1ccc(/C=N/NC(=O)c2ccc(Cn3cc(Br)cn3)o2)cc1 | inactive
COc1cccc(N2C(=O)C3CCCN3C2=S)c1 (centres undefined) | inactive
C[C@]12c3[nH]c4ccc(Cl)cc4c3CCN1C(=O)[C@@H](CC(=O)NCc1cccc(C(F)(F)F)c1)C[C@@H]2C(=O)N1CCOCC1 | 20 µM (active)
COCc1ccc(C(=O)Nc2ccccc2C(=O)NCc2cccnc2)cc1 | inactive
Cc1cc(=O)oc2c(CN3CCCC3)c(O)c(Cl)cc12 | inactive
COc1ccc(N2C(c3ccsc3)=Cc3cc4c(cc3C2c2c[nH]c3ccccc23)OCO4)cc1 (centres undefined) | 28.2 µM (active)

SMILES | Potency
COc1ccccc1C(=O)Nc1c(C(=O)N(C)Cc2ccccc2)sc2nc(C)c(Cl)c(C)c12 | 11.2 µM (active)
O=c1cc(CN2CCN(S(=O)(=O)c3cccc(Cl)c3)CC2)c2ccc(O)cc2o1 | inactive
CN(C)c1ccc(/C=N/N=C2/SC(CC(=O)O)C(=O)N2c2ccc(O)cc2)cc1 (centres undefined) | inactive
CC(C)(C)C(=O)Oc1ccc2cc(-c3ccc4ccccc4n3)c(=O)oc2c1 | inactive
O=C(N/N=C/c1ccc(-c2ccc([N+](=O)[O-])cc2)o1)C(O)c1ccccc1 (centres undefined) | inactive
Cc1cccc(C(=O)NCC(=O)OCC(=O)N2CCc3ccccc32)c1 | inactive
COc1ccc(C2=NN(c3ccccc3)C(c3cn(CCC(=O)O)nc3-c3ccccc3)C2)cc1 (centres undefined) | inactive
COc1ccc(C2=CC(c3ccco3)n3ncnc3N2)cc1 (centres undefined) | inactive
Cc1c(C=O)c(C=O)c(C)n1Cc1ccccc1 | 35.5 µM (active)
COc1cc(/C=C(\C#N)c2nc3ccccc3[nH]2)ccc1OCc1ccc(F)cc1 | inactive
C=CCn1c(SCc2cccc(F)c2)nc2cc(C(=O)N3CCC(C(N)=O)CC3)ccc2c1=O | inactive
O=c1c(O)c(-c2ccc(O)c(O)c2)oc2cc(O)ccc12 | inactive
O=C(Nc1ccccc1)Nc1cccc2nsnc12 | inactive
CCOCCCNC(=O)C(NC(=O)c1ccc2c(c1)OCO2)c1ccc(Cl)cc1 (centres undefined) | inactive
C=C1c2ccccc2N=C(S)N1Cc1ccc2c(c1)OCO2 | inactive
C=C(C)CNC(=O)c1ccc2nc(Cc3ccc(OC)cc3)oc2c1 | inactive
CC(C)c1ccc(NC(=O)Nc2nc(C(C)N)cs2)cc1 (centres undefined) | 35.5 µM (active)
CC(C)c1ccc(O)c(C(=O)c2cnn(-c3ccccc3)c2)c1 | inactive
COC(=O)c1cc(=O)n(-c2ccc(F)cc2)/c(=N/c2ccc(F)cc2)s1 | 23.8 µM (active)
CC(Oc1ccc(Cl)cc1)C(=O)Nc1sccc1C(N)=O (centres undefined) | inactive
O=C(O)c1ccc(OS(=O)(=O)c2cccc(C(F)(F)F)c2)cc1 | inactive
CCN(CC)S(=O)(=O)c1ccc(C(=O)N(c2ccc(C)cc2)C2C=CS(=O)(=O)C2)cc1 (centres undefined) | inactive
Cn1c(N)c(C(=O)COC(=O)CCOc2ccc(C(C)(C)C)cc2)c(=O)n(C)c1=O | inactive
CC(C)(C)OC(=O)NCc1ccc(CNC(=O)c2[nH]cnc2C(=O)NC2CCN(C(=O)OC(C)(C)C)CC2)cc1 | 20 µM (active)
CCc1ccc(-c2cn3nc(C)c(C)nc3n2)cc1 | inactive

SMILES | Potency
CCCC(C)NC(=O)c1cc(S(=O)(=O)N2CCCCCC2)ccc1OC (centres undefined) | inactive
CCCCCCNC(=O)O[C@H]1CN(C(=O)OC(C)C)N(C(=O)OC(C)C)[C@@H]2CN(S(=O)(=O)c3ccc(C)cc3)C[C@]12O | 22.4 µM (active)
COC(=O)c1cc(S(=O)(=O)NCC2CCN(Cc3cc(C)ccc3C)CC2)cn1C | inactive
CCOC(=O)c1sc(NC(=O)c2ccoc2C)c(C(N)=O)c1C | inactive
COc1cc(/C=C2/C(=O)c3cccc([N+](=O)[O-])c3C2=O)c(Br)cc1O | 22.4 µM (active)
NCCCCCCNS(=O)(=O)c1cccc2c(Cl)cccc12 | 39.8 µM (active)
CC1(C)CC(=O)c2cnc(N3CCc4ccccc43)nc2C1 | inactive
CC(C)C[C@@H](COCc1ccc(Cl)cc1)N1CCN(C(=O)c2ccc(C(F)(F)F)cc2)CCC1=O | 31.6 µM (active)
CCN(CC)c1nc2ccccc2nc1C(C#N)C(=O)NCCc1ccccc1 (centres undefined) | inactive
CCCOC(=O)c1ccc(Oc2coc3c(CN(CC)CC)c(O)ccc3c2=O)cc1 | inactive
C=CCN(c1ccccc1)S(=O)(=O)c1cccc(C(=O)Oc2ccc3c(C)cc(=O)oc3c2)c1 | inactive
CCN1CCN(c2ccc(S(=O)(=O)N3CCCCC3)cc2NC(=O)c2ccc([N+](=O)[O-])o2)CC1 | 28.2 µM (active)
CC1=NN2C(=N)/C(=C\c3cc(C)n(-c4ccc(C)cc4)c3C)C(=O)N=C2S1 | inactive
CCN(CC)CCNC(=O)c1cc(-c2ccc(Br)s2)nc2ccccc12 | 39.8 µM (active)
CCOC(=O)Cc1csc(NC(=O)c2ccc3ncsc3c2)n1 | 35.5 µM (active)
CC(C)=CC(=O)N1CCC(N2CCC(C(=O)N3CCOCC3)CC2)CC1 | inactive
COc1ccc(/C=N/NC(=O)c2sccc2C)c2ccccc12 | inactive
CC(C)(C)c1ccc(/C=C2\Oc3c(ccc(O)c3CN3CCN(CCO)CC3)C2=O)cc1 | inactive
CCCc1nn(C)c(C(=O)Nc2ccc(Cl)cc2)c1Cl | inactive
COc1cc(/C=N/NC(=O)CCC(=O)Nc2ccc(F)cc2)ccc1O | inactive
COc1ccc([C@H]2C[C@H](O)[C@@H](n3cc(-c4ccc(F)cc4)nn3)CN2CC2CCCCC2)cc1 | 39.8 µM (active)
CCN=C(S)N1CCN(S(=O)(=O)c2ccc(C)c(C)c2)CC1 | inactive
CSc1nn(Cc2ccc(Cl)cc2)c(N(C(C)=O)C(C)=O)c1S(=O)(=O)c1ccccc1 | 25.1 µM (active)
COc1ccc2c(Sc3ccc(Cl)cc3)c(C(=O)NCCCN3CCCCC3)[nH]c2c1 | 39.8 µM (active)
O=C(CCC(=O)N/N=C/c1cc(Cl)cc(Cl)c1O)NCc1ccccc1 | inactive

SMILES | Potency
Cc1cc(C(=O)Nc2ccc(S(=O)(=O)N3CCOCC3)cc2)c(C)o1 | inactive
CC(=O)Nc1ccc(S(=O)(=O)Nc2nc(C)cc(-n3nc(C)cc3C)n2)cc1 | inactive
Cc1cc2c(C)cc(=O)oc2c2c1NCCC2 | inactive
CCCO/C(O)=C1\C(C)=NC2=C(C(=O)CC(C)(C)C2)C1c1cccnc1 (centres undefined) | inactive
O=C(N/N=C/c1c(O)ccc2ccccc12)c1cccc(C(F)(F)F)c1 | inactive
O=C(Nc1ccccc1)Nc1nc(-c2ccc(F)c(F)c2)cs1 | inactive
O=C(COc1ccc(Cl)cc1)NNC(=O)CSc1nncs1 | inactive
O=C(O)c1ccc(N2N=C(c3ccccc3)CC2c2ccccc2)cc1 (centres undefined) | inactive
Nc1cc([N+](=O)[O-])ccc1Nc1ccc(O)cc1 | 44.7 µM (active)
N#Cc1cc2c(nc1SCC(=O)Nc1nccs1)CCCCC2 | inactive
CCc1nnc(NC(=O)CSc2nc3c(cc2C#N)CCC3)s1 | inactive
NC(=O)c1c(NC(=O)C2COc3ccccc3O2)sc2c1CCN(Cc1ccccc1)C2 (centres undefined) | inactive
COc1ccc(-c2nn(-c3ccccc3)cc2/C=N/N2C(=O)CSC2=S)cc1 | 39.8 µM (active)
N#Cc1cc([N+](=O)[O-])c(-n2nnc3ccccc32)c([N+](=O)[O-])c1 | 22.4 µM (active)
FC(F)Sc1ccc(NC(=S)N2CCN(c3ccccn3)CC2)cc1 | inactive
C=CCn1/c(=N/C(=O)c2sc3ccccc3c2Cl)sc2cc(S(N)(=O)=O)ccc21 | 12.6 µM (active)
C/C(CC(=O)Nc1ccc2c(c1)OCCO2)=N\NC(=O)COc1ccccc1C | inactive
COc1ccc(CNc2nc3ccccc3n2C(C)C)c(O)c1 | inactive
CCc1cc(=O)oc2cc3occ(-c4ccc(OC)c(F)c4)c3cc12 | 22.4 µM (active)
CCOC(=O)c1c(-c2ccc(C)cc2)csc1NC(=O)/C(C#N)=C/c1ccc(O)c(OC)c1 | inactive
OC(CNCCC1C=Nc2ccccc21)Cn1c2ccc(Cl)cc2c2cc(Cl)ccc21 (centres undefined) | 35.5 µM (active)
Cc1ccccc1CS(=O)(=O)c1ncc(Cl)c(C(=O)Nc2ccc(F)cc2)n1 | 10 µM (active)
Nc1ccc2[nH]c(-c3ccc(-c4nc5cc(N)ccc5[nH]4)cc3)nc2c1 | inactive
CC(=O)c1ccc(N2CCN(C(=O)COc3ccc4ccccc4c3)CC2)cc1 | inactive

— ChEMBL document CHEMBL1201862, “PubChem BioAssay data set” (2004)
